{
  "source": "PubChem BioAssay AID488857",
  "about": "(Sanford-Burnham Center for Chemical Genomics, 2010)",
  "note": "Out of some 1,400 compounds screened, about 560 (40%) were called active. The set was probably picked from earlier hits. The list shows a part of the results. Unmarked numbers belong to inactive results.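 The calls were made as follows: active = mean inhibition over duplicate tests at 10 µM above 50%; inactive = the rest.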",
  "data": [
    {"assay": "ASC/caspase-1 reporter retest in S. cerevisiae at one dose, specificity check for NALP1 project (AID 488857)", "details": "S. cerevisiae ASC/Caspase-1, beta-galactosidase luminescence, 24 h; at 10 µM; stronger effect = higher value", "values": [
      {"smiles": "O=S(=O)(/N=C/c1c(O)ccc2ccccc12)c1cccs1", "inhibition": "20.6%"},
      {"smiles": "CS(=O)(=O)N1CCC(C(=O)Nc2ccc3c(c2)OCO3)CC1", "inhibition": "19.4%"},
      {"smiles": "FC(F)(F)C(F)(F)c1nnc2ccc(-n3ccnc3)nn12", "inhibition": "33.5%"},
      {"smiles": "CC(C)OC(=O)COc1ccc(-c2ccccc2)cc1", "inhibition": "47.1%"},
      {"smiles": "Cc1cc(C)n(CCOc2ccc(Cl)cc2Cl)n1", "inhibition": "56.7% (active)"},
      {"smiles": "COC(=O)c1ccc(Cn2cnc3c(cnn3-c3ccc(Cl)cc3)c2=O)o1", "inhibition": "35.1%"},
      {"smiles": "COc1ccc(NC(=O)c2sc(N3CCOCC3)nc2-c2ccccc2)c(OC)c1", "inhibition": "57.7% (active)"},
      {"smiles": "CC1CCCC(C)N1C(=O)CN1CCN(c2nc(-c3ccc(F)cc3)cs2)CC1", "note": "(stereo not drawn)", "inhibition": "44.5%"},
      {"smiles": "C(=C\\c1nc(N2CCCC2)c2ccccc2n1)/c1ccccc1", "inhibition": "91.5% (active)"},
      {"smiles": "CCCCCC(=O)Nc1ccc2oc(-c3cccnc3)nc2c1", "inhibition": "58.5% (active)"},
      {"smiles": "CNc1nc(SCc2ccc(C)cc2)nc2c1CCCC2", "inhibition": "98.4% (active)"},
      {"smiles": "O=C1c2ccccc2C(=O)c2c1ncn2-c1ccccc1", "inhibition": "45.6%"},
      {"smiles": "CSc1ccc(/C=C/C(=O)c2ccc(NC(C)=O)cc2)cc1", "inhibition": "75.5% (active)"},
      {"smiles": "CN(C)CCN(C(=O)/C=C/c1cccs1)c1nc2ccc(F)cc2s1", "inhibition": "72% (active)"},
      {"smiles": "Cn1cc(S(=O)(=O)N2CCN(c3cccc(C(F)(F)F)c3)CC2)c(=O)n(C)c1=O", "inhibition": "33.4%"},
      {"smiles": "O=C(OCCN1CCCCC1)c1cc2ccccc2o1", "inhibition": "18.4%"},
      {"smiles": "Oc1c(Br)cc(Br)cc1C=Nc1ccc2c(c1)OCO2", "inhibition": "64.6% (active)"},
      {"smiles": "COc1ccc(CCNC(=O)CN2CCC(C)CC2)cc1OC", "inhibition": "28.1%"},
      {"smiles": "COC1=C(Nc2ccc(O)cc2)C(=O)c2ccccc2C1=O", "inhibition": "40.2%"},
      {"smiles": "O=C(NC(Cc1c[nH]c2ccccc12)C(=O)O)/C(=C\\c1ccc2c(c1)OCO2)NC(=O)c1ccccc1", "note": "(stereo not drawn)", "inhibition": "28.8%"},
      {"smiles": "OCCn1c(-c2ccc(F)cc2)csc1=Nc1ccccc1", "inhibition": "46.5%"},
      {"smiles": "Clc1ccc2c(N/N=C/c3cccc(Br)c3)ccnc2c1", "inhibition": "57% (active)"},
      {"smiles": "O=C(Nc1ccc2nc3ccccc3nc2c1)c1ccccc1", "inhibition": "90.7% (active)"},
      {"smiles": "CCN(CC)S(=O)(=O)c1ccc(NS(=O)(=O)c2cccs2)cc1", "inhibition": "29.6%"},
      {"smiles": "CC(CCc1ccccc1)NC(=O)c1cc2sccc2n1C", "note": "(stereo not drawn)", "inhibition": "52% (active)"},
      {"smiles": "Clc1ccc2c(N/N=C/c3ccccc3Br)ccnc2c1", "inhibition": "31.4%"},
      {"smiles": "S=c1[nH]nc(-c2ccco2)n1/N=C/c1cccc(Cl)c1Cl", "inhibition": "65.7% (active)"},
      {"smiles": "S=C(NC1CCCCC1)NN(c1ccccc1)c1ccccc1", "inhibition": "53.4% (active)"}
    ]}
  ]
}
